Experimental findings from ChEMBL document CHEMBL4513142, “CO-ADD screening of Indiana University - Purdue University Indianapolis (USA) compounds” are described below.

Values joined by “and” are separate entries in the source; they are usually repeats but may differ in a detail not shown here. Identical values can stand only once. Measured potencies and affinities stand elsewhere.

For one assay, the system named is Escherichia coli. Particulars: Concentration 32 ug.mL-1; ASSAY_TEST Inhibition of Bacterial Growth; detection method Absorption (OD600); MEDIA CAMHB; plate type 384well; NBS; CORNING #3640; time 18 hr.
Consider `CCCNC(=O)C(Cc1ccccc1)NC(=O)c1ccc(F)cc1` (configuration not stated), for which the Inhibition (commonly the change of the read-out against control, counted positive when it falls) is listed as 11.25%. The same measure, in the same setting: with `[C-]#[N+]c1ccc(C(=O)NC(Cc2ccc(F)cc2)C(=O)NCCC)cc1` (configuration not stated) the figure was 15%.

As to `[C-]#[N+]c1ccc(C(=O)NC(Cc2ccc(C(F)(F)F)cc2)C(=O)NCCC)cc1` (configuration not stated), the Inhibition is recorded as 13.88%.

As for `CCCNC(=O)C(Cc1ccccc1C)NC(=O)c1ccc(C(F)(F)F)cc1` (configuration not stated), the Inhibition is 15.38%. Still for that read-out and setting: with `[C-]#[N+]c1ccc(C(=O)NC(Cc2ccccc2F)C(=O)NCCC)cc1` (configuration not stated) the figure was 11.79%; with `[C-]#[N+]c1ccc(C(=O)NC(CC)C(=O)NCCC)cc1` (configuration not stated), 3.26%. In the case of `CCCNC(=O)C(Cc1ccc(F)cc1)NC(=O)c1ccccc1` (configuration not stated), the Inhibition is listed as 9.01%. Still for that read-out and setting: the result for `[C-]#[N+]c1ccc(C(=O)NC(CC=C)C(=O)NCCC)cc1` (configuration not stated) reads 6.66%; that for `CCCNC(=O)C(Cc1ccccc1)NC(=O)Cc1ccccc1` (configuration not stated), 14.02%. On the same count and under the same terms, the result for `[C-]#[N+]c1ccc(C(=O)NC(CC#C)C(=O)NCCC)cc1` (configuration not stated) reads 17.34%.

The same assay, now with this note: Concentration 32 ug.mL-1; ASSAY_TEST Inhibition of Bacterial Growth; detection method Absorption (OD600); MEDIA CAMHB; plate type 384well; NBS; CORNING #3640; time 18 hr, 32 ug/mL.
In the case of `NC(Cc1ccccc1F)C(=O)O.O=C(O)C(F)(F)F` (configuration not stated), the Inhibition is 17.44% and 15.69%. On the same count and under the same terms, the result for `COc1cc(C(=O)N[C@@H](CC(C)C)C(=O)O)ccc1O` reads 10.4% and 9.74%.

In the case of `Cc1ccc(C(=O)NC(Cc2cc(F)c(F)cc2F)C(=O)O)cc1` (configuration not stated), the Inhibition is 4.35% and 11.7%. The same measure, in the same setting: the result for `CC(C)C[C@H](NC(=O)c1cccnc1)C(N)=O` reads -6.61% and -6.83%; that for `O=C(N[C@@H](Cc1ccccc1)C(=O)O)C1CCCCC1`, 2.23% and -1.68%; that for `NC(Cc1ccccc1I)C(=O)O.O=C(O)C(F)(F)F` (configuration not stated), 13.12% and 15.99%. Regarding `NC(=O)[C@@H]1CCCN1C(=O)c1ccccn1`, the Inhibition is 20.95% and 16.57%. For `NC(=O)[C@H](Cc1ccccc1)NC(=O)c1c(F)c(F)c(F)c(F)c1F`, the Inhibition was 6.54% and 12.4%.

As for `NC(=O)[C@H](Cc1ccccc1)NC(=O)c1cccnc1`, the Inhibition is 20.31% and 18.99%. Still for that read-out and setting: with `NC(Cc1ccc(F)cc1)C(=O)O.O=C(O)C(F)(F)F` (configuration not stated) the figure was 9.45% and 2%; with `NC(Cc1cccc(F)c1)C(=O)O.O=C(O)C(F)(F)F` (configuration not stated), 9.03% and 16.34%; with `O=C(Cc1cccc(Br)c1)N[C@@H](Cc1ccccc1)C(=O)O`, 5.53% and 8.68%.

With `CC(C)[C@H](NC(=O)c1cccc(C(F)(F)F)c1)C(=O)O`, the Inhibition is 0.57% and -0.75%. Turning to `C[C@H](NC(=O)c1ccccc1Cl)C(=O)O`, the Inhibition was 2.9% and -3.06%.

With `O=C(NC(Cc1ccc(Cl)nc1)C(=O)O)c1ccccc1` (configuration not stated), the Inhibition is 9.12% and 5.81%. On the same count and under the same terms, the result for `NC(Cc1ccc(F)c(F)c1)C(=O)O.O=C(O)C(F)(F)F` (configuration not stated) reads 15.3% and 11.55%; that for `Cc1ccc(C(=O)NC(Cc2ccccc2C#N)C(=O)O)cc1` (configuration not stated), 12.75% and 9.35%.
